Source: the supplement of paper PMC4466140

Columns and labels:
Test in all cases: SPOT peptide array binding signal intensity (averaged, normalized) (arbitrary units (background-subtracted, floor 0; scale differs between SH3 domains)); higher = stronger binding of the SH3 domain to the peptide
AgAbp1 = biological target: AgAbp1
Outline: (§1)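 Four yeast species supplied the SH3 domains, which were expressed as GST fusions in E. coli BL21(DE3) and purified on glutathione Sepharose. Incubation with cellulose membranes carrying synthetic 15-mer peptides, cysteines exchanged for serines, ran overnight at 4°C at 10 μg/ml in TBS-based blocking buffer. Binding signal is reported as normalized, background-subtracted spot intensity averaged over replicates, in arbitrary units not shared between domains.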

AgBbc1 = biological target: AgBbc1
Outline: as §1

AgBem1-D1 = biological target: AgBem1-D1
Outline: as §1

AgBzz1-D1 = biological target: AgBzz1-D1
Outline: as §1

AgBzz1-D2 = biological target: AgBzz1-D2
Outline: as §1

AgCyk3 = biological target: AgCyk3
Outline: as §1

AgFus1 = biological target: AgFus1
Outline: as §1

AgHof1 = biological target: AgHof1
Outline: as §1

AgHse1 = biological target: AgHse1
Outline: as §1

AgLsb1 = biological target: AgLsb1
Outline: as §1

AgLsb4 = biological target: AgLsb4
Outline: as §1

AgMyo5 = biological target: AgMyo5
Outline: as §1

AgNbp2 = biological target: AgNbp2
Outline: as §1

AgRvs167 = biological target: AgRvs167
Outline: as §1

AgSho1 = biological target: AgSho1
Outline: as §1

AgSla1-D1-D2 = biological target: AgSla1-D1-D2
Outline: as §1

AgSla1-D3 = biological target: AgSla1-D3
Outline: as §1

CaAbp1-D1 = biological target: CaAbp1-D1
Outline: as §1

CaAbp1-D2 = biological target: CaAbp1-D2
Outline: as §1

CaBbc1 = biological target: CaBbc1
Outline: as §1

CaBem1-D1 = biological target: CaBem1-D1
Outline: as §1

CaBzz1-D1 = biological target: CaBzz1-D1
Outline: as §1

CaBzz1-D2 = biological target: CaBzz1-D2
Outline: as §1

CaCyk3 = biological target: CaCyk3
Outline: as §1

CaFus1 = biological target: CaFus1
Outline: as §1

CaHof1 = biological target: CaHof1
Outline: as §1

CaHse1 = biological target: CaHse1
Outline: as §1

CaLsb1 = biological target: CaLsb1
Outline: as §1

CaLsb4 = biological target: CaLsb4
Outline: as §1

CaMyo5 = biological target: CaMyo5
Outline: as §1

CaNbp2 = biological target: CaNbp2
Outline: as §1

CaRvs167 = biological target: CaRvs167
Outline: as §1

CaRvs167-3 = biological target: CaRvs167-3
Outline: as §1

CaSho1 = biological target: CaSho1
Outline: as §1

CaSla1-D1-D2 = biological target: CaSla1-D1-D2
Outline: as §1

CaSla1-D3 = biological target: CaSla1-D3
Outline: as §1

ScAbp1 = biological target: ScAbp1
Outline: as §1

ScBbc1 = biological target: ScBbc1
Outline: as §1

ScBem1-D1 = biological target: ScBem1-D1
Outline: as §1

ScBzz1-D1 = biological target: ScBzz1-D1
Outline: as §1

ScBzz1-D2 = biological target: ScBzz1-D2
Outline: as §1

ScCyk3 = biological target: ScCyk3
Outline: as §1

ScFus1 = biological target: ScFus1
Outline: as §1

ScHof1 = biological target: ScHof1
Outline: as §1

ScHse1 = biological target: ScHse1
Outline: as §1

ScLsb1 = biological target: ScLsb1
Outline: as §1

ScLsb2 = biological target: ScLsb2
Outline: as §1

ScLsb3 = biological target: ScLsb3
Outline: as §1

ScLsb4 = biological target: ScLsb4
Outline: as §1

ScMyo3 = biological target: ScMyo3
Outline: as §1

ScMyo5 = biological target: ScMyo5
Outline: as §1

ScNbp2 = biological target: ScNbp2
Outline: as §1

ScPex13 = biological target: ScPex13
Outline: as §1

ScRvs167 = biological target: ScRvs167
Outline: as §1

ScSho1 = biological target: ScSho1
Outline: as §1

ScSla1-D1-D2 = biological target: ScSla1-D1-D2
Outline: as §1

ScSla1-D3 = biological target: ScSla1-D3
Outline: as §1

SpAbp1-D1 = biological target: SpAbp1-D1
Outline: as §1

SpBbc1 = biological target: SpBbc1
Outline: as §1

SpBzz1-D1 = biological target: SpBzz1-D1
Outline: as §1

SpBzz1-D2 = biological target: SpBzz1-D2
Outline: as §1

SpCyk3 = biological target: SpCyk3
Outline: as §1

SpHof1 = biological target: SpHof1
Outline: as §1

SpHof1-2 = biological target: SpHof1-2
Outline: as §1

SpHof1-3 = biological target: SpHof1-3
Outline: as §1

SpHse1 = biological target: SpHse1
Outline: as §1

SpLsb1 = biological target: SpLsb1
Outline: as §1

SpLsb4 = biological target: SpLsb4
Outline: as §1

SpMyo1 = biological target: SpMyo1
Outline: as §1

SpNbp2 = biological target: SpNbp2
Outline: as §1

SpPex13 = biological target: SpPex13
Outline: as §1

SpRvs167 = biological target: SpRvs167
Outline: as §1

SpSla1-D1-D2 = biological target: SpSla1-D1-D2
Outline: as §1

SpSla1-D3 = biological target: SpSla1-D3
Outline: as §1

RLSFFFPLDPAYIRN
SPOT peptide array binding signal intensity (AgAbp1): ≤ 0
SPOT peptide array binding signal intensity (AgBbc1): 2.25
SPOT peptide array binding signal intensity (AgBem1-D1): 121
SPOT peptide array binding signal intensity (AgBzz1-D1): 27
SPOT peptide array binding signal intensity (AgBzz1-D2): 72.5
SPOT peptide array binding signal intensity (AgCyk3): 7
SPOT peptide array binding signal intensity (AgFus1): 854
SPOT peptide array binding signal intensity (AgHof1): 34
SPOT peptide array binding signal intensity (AgHse1): 1180
SPOT peptide array binding signal intensity (AgLsb1): 1.5
SPOT peptide array binding signal intensity (AgLsb4): 152
SPOT peptide array binding signal intensity (AgMyo5): 1.5
SPOT peptide array binding signal intensity (AgNbp2): 34
SPOT peptide array binding signal intensity (AgRvs167): 4
SPOT peptide array binding signal intensity (AgSho1): 50
SPOT peptide array binding signal intensity (AgSla1-D1-D2): 37
SPOT peptide array binding signal intensity (AgSla1-D3): 8.5
SPOT peptide array binding signal intensity (CaAbp1-D1): 2
SPOT peptide array binding signal intensity (CaAbp1-D2): ≤ 0
SPOT peptide array binding signal intensity (CaBbc1): ≤ 0
SPOT peptide array binding signal intensity (CaBem1-D1): 24
SPOT peptide array binding signal intensity (CaBzz1-D1): 32.5
SPOT peptide array binding signal intensity (CaBzz1-D2): 43
SPOT peptide array binding signal intensity (CaCyk3): 3
SPOT peptide array binding signal intensity (CaFus1): 2490
SPOT peptide array binding signal intensity (CaHof1): 0.5
SPOT peptide array binding signal intensity (CaHse1): 134
SPOT peptide array binding signal intensity (CaLsb1): 1.5
SPOT peptide array binding signal intensity (CaLsb4): 45.5
SPOT peptide array binding signal intensity (CaMyo5): 187
SPOT peptide array binding signal intensity (CaNbp2): 474
SPOT peptide array binding signal intensity (CaRvs167): 57.8
SPOT peptide array binding signal intensity (CaRvs167-3): 238
SPOT peptide array binding signal intensity (CaSho1): 1050
SPOT peptide array binding signal intensity (CaSla1-D1-D2): ≤ 0
SPOT peptide array binding signal intensity (CaSla1-D3): 35.8
SPOT peptide array binding signal intensity (ScAbp1): 2
SPOT peptide array binding signal intensity (ScBbc1): ≤ 0
SPOT peptide array binding signal intensity (ScBem1-D1): 17
SPOT peptide array binding signal intensity (ScBzz1-D1): 42
SPOT peptide array binding signal intensity (ScBzz1-D2): 79
SPOT peptide array binding signal intensity (ScCyk3): 282
SPOT peptide array binding signal intensity (ScFus1): 627
SPOT peptide array binding signal intensity (ScHof1): 2
SPOT peptide array binding signal intensity (ScHse1): 1380
SPOT peptide array binding signal intensity (ScLsb1): 0.5
SPOT peptide array binding signal intensity (ScLsb2): ≤ 0
SPOT peptide array binding signal intensity (ScLsb3): 48
SPOT peptide array binding signal intensity (ScLsb4): 9
SPOT peptide array binding signal intensity (ScMyo3): 9.5
SPOT peptide array binding signal intensity (ScMyo5): 5
SPOT peptide array binding signal intensity (ScNbp2): 84.5
SPOT peptide array binding signal intensity (ScPex13): 6.25
SPOT peptide array binding signal intensity (ScRvs167): 7.67
SPOT peptide array binding signal intensity (ScSho1): 738
SPOT peptide array binding signal intensity (ScSla1-D1-D2): 13
SPOT peptide array binding signal intensity (ScSla1-D3): 37.5
SPOT peptide array binding signal intensity (SpAbp1-D1): 1
SPOT peptide array binding signal intensity (SpBbc1): 0.5
SPOT peptide array binding signal intensity (SpBzz1-D1): 121
SPOT peptide array binding signal intensity (SpBzz1-D2): 2
SPOT peptide array binding signal intensity (SpCyk3): 24
SPOT peptide array binding signal intensity (SpHof1): 130
SPOT peptide array binding signal intensity (SpHof1-2): 45
SPOT peptide array binding signal intensity (SpHof1-3): 389
SPOT peptide array binding signal intensity (SpHse1): 1620
SPOT peptide array binding signal intensity (SpLsb1): ≤ 0
SPOT peptide array binding signal intensity (SpLsb4): 15
SPOT peptide array binding signal intensity (SpMyo1): 17.8
SPOT peptide array binding signal intensity (SpNbp2): 69.5
SPOT peptide array binding signal intensity (SpPex13): 23.5
SPOT peptide array binding signal intensity (SpRvs167): 11.2
SPOT peptide array binding signal intensity (SpSla1-D1-D2): 6
SPOT peptide array binding signal intensity (SpSla1-D3): 32
